PLK1 PBD inh: blocks phosphopeptide binding to human PLK1 polo-box domain | Potency, µM, for the others: max response, negative = inhibition, usual class: inhibitors | Plk1 PBD binding of FITC phosphopeptide, fluorescence polarization | 2.8% of 360,000 active | P53350; also: series mostly up to about 57 µM; % is scaled to controls: 0 for no effect and ±100 for the full control effect; nearly all actives have a fitted effect of over 65% in size
BRCA1 expr up: BRCA1 expression activation. MCF7-BRCA1-FFLuc reporter, luminescence, 48 h; response scale: scaled: vehicle 0%, 10 µM genistein 100%. Potency, µM (top dose mostly 46.1 µM), without a hit: at the top dose activation, hits mostly activators. 1.1% of 380,000 active. AID 624202; also: nearly all actives have a fitted effect of over 80% in size
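Reporter cells (MCF7, BRCA1 promoter-firefly luciferase) received library compounds across a concentration series for 48 h. End-point luminescence was measured and concentration-effect curves derived after normalization.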
Tb PFK inh: blocks T. brucei phosphofructokinase. T. brucei PFK, ADP-Glo luminescence. Potency, µM (top dose mostly 57.5 µM), without a hit: top-dose activity, negative = inhibition, actives largely listed as inhibitors. 0.17% of 330,000 active. AID 485367;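 also: 0% = uninhibited 1x PFK enzyme wells and -100% = no-enzyme wells; nearly all actives have a fitted effect of over 60% in size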
Target sequence (O15648 whole entry, looked up): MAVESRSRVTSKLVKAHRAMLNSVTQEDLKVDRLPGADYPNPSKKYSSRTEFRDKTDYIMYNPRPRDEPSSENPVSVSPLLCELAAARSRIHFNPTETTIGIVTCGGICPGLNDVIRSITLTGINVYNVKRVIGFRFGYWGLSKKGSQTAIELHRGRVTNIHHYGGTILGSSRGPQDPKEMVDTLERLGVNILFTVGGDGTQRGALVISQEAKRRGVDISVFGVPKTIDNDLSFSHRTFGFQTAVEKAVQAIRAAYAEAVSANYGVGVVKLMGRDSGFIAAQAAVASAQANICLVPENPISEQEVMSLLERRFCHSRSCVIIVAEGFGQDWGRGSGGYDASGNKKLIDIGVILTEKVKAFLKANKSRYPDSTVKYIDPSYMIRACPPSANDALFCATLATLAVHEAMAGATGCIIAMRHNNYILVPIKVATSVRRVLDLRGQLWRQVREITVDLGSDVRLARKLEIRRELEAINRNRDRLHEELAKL
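In TEA buffer at pH 8.0 with 5 mM MgCl2, enzyme (1.25 nM) converted F6P (0.5 mM) and ATP (0.1 mM) for 45 min at room temperature. ADP product was read by luciferase luminescence.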
VDR inhibitor: vitamin D3 receptor (human) inhibition; Potency, µM, inactives show max response, negative = inhibition, most hits filed as inhibitors; P11473; 0.93% of 400,000 active; VDR-SRC2-3 peptide fluorescence polarization, 2 h; AID 504847; also: % is scaled to controls: 0 for no effect and ±100 for the full control effect
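Signal is fluorescence polarization, reporting how far test compounds block the interaction of VDR with the SRC2-3 coregulator peptide after a 2 h room-temperature incubation.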
* = called active by the depositor; ? = inconclusive; · = not tested or not shown; ! = a repeat was not active. Only some compounds are listed: those with a hit (about 3.9% of all), similar ones and a draw of the others. Calls follow the shape of the dose curve; as a rule, active = well fitted curve in the direction sought with a large enough effect; inconclusive = small, poorly fitted or top-dose-only effect, or another doubt; inactive = no such curve, though single readings can be large; an effect the other way counts as inactive or inconclusive. Potency is read from the fitted curve at half-maximal effect.

SMILES	PLK1 PBD inh	BRCA1 expr up	Tb PFK inh	VDR inhibitor
CCCNC(=O)Nc1ccc(NC(C)=O)cc1	10.6µM*	4.0%	0.3%	-19.2%
CC(=O)N1CC=C2C(C#N)=C(N)C(C#N)(C#N)C(CCc3ccccc3)C2C1 (centres undefined)	26.7µM*	-54.8%	15.9%	?
Cc1c2oc3c(C)ccc(C(=O)N[C@@H]4C(=O)N[C@H](C(C)C)C(=O)N5CCC[C@H]5C(=O)N(C)CC(=O)N(C)[C@@H](C(C)C)C(=O)O[C@@H]4C)c3nc-2c(C(=O)N[C@@H]2C(=O)N[C@H](C(C)C)C(=O)N3CCC[C@H]3C(=O)N(C)CC(=O)N(C)[C@@H](C(C)C)C(=O)O[C@@H]2C)c(N)c1=O	·	·	·	44.7µM*!
CN1OC[C@@H]2CN(C(=O)C(C)(C)C)[C@H](c3cccc(Oc4ccccc4)c3)C[C@@H]21	-0.6%	-2.6%	·	·
CCOc1ccc(-c2cc(N)n(S(=O)(=O)c3ccc(OC)cc3)n2)cc1	5.8%	-7.8%	1.6%	1.8%
COc1ccc(NC2=CC(c3ccc(OC)cc3)N(c3ccc(OC)cc3)C2=O)cc1 (centres undefined)	23.8µM*	29.7%	1.1%	-27.1%
O=C(Nc1cc(C(=O)Nc2ccc(S(=O)(=O)O)cc2S(=O)(=O)O)cc(C(=O)Nc2ccc(S(=O)(=O)O)cc2S(=O)(=O)O)c1)Nc1cc(C(=O)Nc2ccc(S(=O)(=O)O)cc2S(=O)(=O)O)cc(C(=O)Nc2ccc(S(=O)(=O)O)cc2S(=O)(=O)O)c1	·	0.0%	·	-8.1%
C=CCNC(=S)Nc1ccc(N2CCOCC2)c(S(=O)(=O)Nc2ccccc2Cl)c1	-11.0%	-9.2%	-4.4%	-16.8%
Cc1ccc(NC(=S)Nc2ccc3[nH]c(=O)[nH]c3c2)cc1	18.9µM*	16.6%	-8.1%	?
COc1cc2nc(C3CCC3)n(NC(=O)C3CCC3)c(=O)c2cc1OC	23.8µM*	-29.6%	-10.6%	-12.6%
O=C(NCc1ccccc1F)C1CCCN(C(=O)N2CCOc3ccccc32)C1 (centres undefined)	·	·	·	-4.2%
Clc1ccc(OCc2nc(-c3ccncc3)no2)c(Br)c1	-7.6%	3.98µM*	-1.1%	-18.4%
CCc1ccccc1NC(=O)Cc1ccc(-n2cccc2)cc1	7.52µM*	-1.5%	-1.8%	?
CCc1sc(/C=C(/C#N)C(N)=S)cc1[N+](=O)[O-]	5.32µM*	-10.1%	-24.1%	?
CSC[C@H]1CN(c2ccccc2)C(=O)[C@@H]1CC(=O)Nc1ccc(Br)cc1	2.0%	1.3%	·	·
Cc1cc2nc(-c3cccc(NC(=O)COc4ccc(C(C)C)cc4)c3)oc2cc1C	·	·	·	6.1%
Cc1ccc(-c2nnn(CC(=O)NCC3COCCO3)n2)o1 (centres undefined)	29.9µM*	-12.8%	-2.1%	-31.2%
FC(F)(F)c1ccccc1-c1cncnc1NCCN1CCOCC1	·	·	·	44.7µM*
Cc1ccc(-c2nnn(CC(=O)NCC3CC3)n2)o1	-4.8%	0.7%	-2.5%	13.3%
CCc1ccccc1-n1nnc(-c2nsc(NC(=O)c3ccc(C)c(C)c3)n2)c1C	·	·	·	14.1%
C#CCOc1ccc(/C=C2/C(=O)N(c3cccc(C(=O)O)c3)N=C2C)cc1OC	1.89µM*	57.0%	?	?
COC(=O)[C@]12CCCCC=C1N(Cc1ccc3c(c1)OCO3)C(=O)[C@H](CC(=O)NCCCCc1ccccc1)C2	-18.0%	·	·	·
N#CC1=C(N)NC(=S)C(C(N)=O)C1c1ccccc1F (centres undefined)	18.9µM*	-33.6%	-6.5%	4.47µM*
Cc1ccc(-c2cc(C(=O)Nc3ccc(S(=O)(=O)Nc4onc(C)c4C)cc3)c3ccccc3n2)cc1	33.6µM*	-3.4%	4.8%	-5.6%
O=C(CCCCCn1c(=O)c2sccc2n(Cc2ccc(Cl)cc2)c1=O)NCc1ccc2c(c1)OCO2	·	·	·	89.1µM*
SMILES	PLK1 PBD inh	BRCA1 expr up	Tb PFK inh	VDR inhibitor
CCN(CC)S(=O)(=O)c1ccc(NC(=O)Cc2cccs2)cc1	26.7µM*	-8.4%	-4.8%	-15.4%
O=C(Nc1ccc2ccccc2n1)C1CCCCC1	0.5%	2.82µM*	-5.5%	-5.0%
CCOC(=O)c1c(-c2ccc(F)cc2)csc1NC(=O)C1CCCO1 (centres undefined)	26.7µM*	-22.4%	-7.1%	?
Cc1cc(O)c(C(c2cccc(F)c2)N2CCC(C)CC2)c(=O)n1Cc1ccco1 (centres undefined)	·	·	·	0.1%
CCn1c(=S)[nH]c2sc3c(c2c1=O)CCCC3	-28.7%	1.8%	2.3%	?
O=C(N/N=C/C(Br)=C\c1ccccc1)c1cccs1	-9.9%	?	-4.3%	4.2%
O=C(O)C1CC=CC2CCN(C3CC3)C(=O)C21 (centres undefined)	·	·	·	-3.1%
Cc1ccc(C(C[N+](=O)[O-])c2c(N)n(C)c(=O)n(C)c2=O)cc1 (centres undefined)	-17.1%	-20.8%	2.2%	79.4µM*
CCN(CC)c1ccc(/C=C(\C#N)c2ccccn2)cc1	-6.7%	?	1.6%	-16.2%
CSc1ccc(-c2nnn(Cc3ccc(C)cc3)n2)cc1	-3.6%	10µM*	-3.3%	-12.4%
CC/C=C1/N=C2C(=O)N(C)C(=O)N=C2N(C)N1	·	0.0%	·	-12.6%
CCOC(=O)c1c(C)oc2c(Cl)cc(NS(=O)(=O)c3ccc(Cl)c(C)c3)cc12	·	·	·	-8.9%
O=C(O)CNc1nc(-c2ccccc2)c2cc([N+](=O)[O-])ccc2n1	-7.3%	-22.2%	0.0%	-24.8%
CC(C)C(=O)Nc1ccc(-c2csc(-c3ccccc3)n2)cc1	-7.4%	5.01µM*	0.6%	6.1%
C/C=C/COc1nc2c(c(=O)n(C)c(=O)n2C)n1C	2.99µM*	-8.8%	1.8%	-15.4%
O=C(O)c1cc(N=Nc2ccc(-c3ccc(N=Nc4ccc(O)c(C(=O)O)c4)cc3)cc2)ccc1O	·	·	·	12.6µM*
Cc1ccc(CN(C)C2CCN(C)CC2)cc1	23.8µM*	-8.8%	0.6%	-20.4%
COc1cccc(-c2ccc3ncnc(NCCN4CCOCC4)c3c2)c1	·	·	·	4.1%
O=c1cc(-c2ccc(O)cc2)oc2ccc(O)cc12	-4.9%	2.82µM*	28.2%	1.3%
Cc1ccc(S(=O)(=O)N2CCN(Cc3noc(CCC(=O)N4CCCCC4)n3)CC2)c(C)c1	·	·	·	-4.0%
CCOc1ccc(NC(=O)Nc2ccc3nsnc3c2)cc1	?	?	4.9%	1.5%
CC(C)C(=O)Nc1cccc(-c2csc(-c3ccccc3)n2)c1	-2.0%	68.9%	-3.5%	-2.2%
CC(C)(C)SCCNC(=O)CN(c1ccc(F)cc1)S(C)(=O)=O	-7.0%	-15.4%	2.4%	22.1%
NNC(=O)CSc1cccc2cccnc12	-4.9%	-15.1%	-0.5%	-9.7%
CSc1nnc2c3c4c(sc3nc(-n3nc(C)cc3C)n12)COC(C)(C)C4	3.36µM*	-1.2%	-13.2%	?
SMILES	PLK1 PBD inh	BRCA1 expr up	Tb PFK inh	VDR inhibitor
COc1ccc2oc(=O)c(-c3nnc(N)s3)cc2c1	2.3%	14.1µM*	0.2%	1.7%
COC(=O)c1c(-c2cc(C)ccc2C)csc1NC(=O)C1CC=CCC1C(=O)O (centres undefined)	-12.3%	-5.4%	3.7%	-13.2%
CCN(CC)CCSC(=O)C(c1ccccc1)c1ccccc1	·	·	·	25.1µM*
O=S(=O)(c1ccc2ncccc2c1)N1CCN(c2nc(-c3cccs3)nc3ccccc23)CC1	·	0.7%	·	-7.6%
O=C(OCC(=O)N(C1CCCCC1)C1CCCCC1)c1ccncc1	21.2µM*	3.8%	-3.7%	-18.7%
O=C(Nc1ccc(C(=O)N2CCOCC2)cc1)C1CC1	-5.7%	23.3%	·	-14.3%
C/C(=C(/CCO)SSC[C@@H]1CCCO1)N(C=O)Cc1cnc(C)nc1N	·	·	·	14.1µM*
Cc1[nH]c(=O)[nH]c(=O)c1Sc1ccccc1[N+](=O)[O-]	21.2µM*	-14.0%	1.1%	-8.7%
Cc1cc(C)c2nc(N3CCC(C(=O)NCc4ccccn4)CC3)sc2c1	-13.5%	3.98µM*	-2.4%	-15.4%
O=C(Cc1ccccc1)NNC(=O)Nc1ccc(Cl)c(Cl)c1	-1.6%	-17.3%	0.0%	0.8%

Bioassay records as filed in PubChem.
